Assay results taken from PubChem BioAssay (EPA / NIEHS).
Results filed as inconclusive are left out. Active and inactive are the calls of the source. Rule for the calls, unless noted: active = hit-call score of the fitted dose curve at least 0.9, where 1 is the maximum; inconclusive = response in the unintended direction; inactive = score below 0.9.

experiment: ACEA_ER_80hr: ACEA Biosciences xCELLigence Real-Time Cell Analysis on Estrogen Receptor Agonism for Proliferation (AID 2282667); settings: T47D proliferation, impedance (xCELLigence), 80 h
Method in brief: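 Real-time electrical impedance tracked growth of the human breast line T47D, with the 80 h post-dosing value used. Dosing spanned eight 1:4 steps down from a 100 uM final top concentration, run in duplicate.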

| Structure (SMILES) | outcome | AC50 |
| --- | --- | --- |
| CN(C)CCCNCCCN(C)C | inactive | – |
| CC(CO)c1ccccc1 (stereo unspecified) | inactive | – |
| c1ccc2c(c1)-c1ccc3ccc4cccc5cc-2c1c3c45 | inactive | – |
| CCCCCCCCCCCCN1CCOCC1 | inactive | – |
| C=CC(O)CCCCC (stereo unspecified) | inactive | – |
| C=CC(C)CCCC(C)(C)O (stereo unspecified) | inactive | – |
| O=C1Cc2ccccc2C1 | inactive | – |
| CC(C)(C)c1cccc(O)c1 | inactive | – |
| CCCCCCOc1ccc(O)cc1 | inactive | – |
| CC(O)CNCC(C)O (stereo unspecified) | – | 13.1 µM (active) |
| COc1ccc(C(C)=O)cc1 | – | 0.0267 µM (active) |
| CC(O)COCC(C)O (stereo unspecified) | inactive | – |
| CCCCOCC(C)OCC(C)O (stereo unspecified) | inactive | – |
| CC(C)(CO)CO | inactive | – |
| CC(=O)CCC=C(C)CCC=C(C)C | inactive | – |
| CC(C)C(=O)c1ccccc1 | inactive | – |
| CC(C)CCCC(C)(C)O | inactive | – |

| Structure (SMILES) | outcome | AC50 |
| --- | --- | --- |
| [Na+] | inactive | – |
| O=C(Nc1cccc(Cl)c1)OCC#CCCl | inactive | – |
| NCCN1CCNCC1 | – | 10.8 µM (active) |
| CCOC(=O)C(=O)OCC | inactive | – |
| C=C1CC/C=C(\C)CC[C@@H]2[C@@H]1CC2(C)C | inactive | – |
| O=S1(=O)CC=CC1 | inactive | – |
| CC1=C(C=O)C(C)(C)CCC1 | – | 3.65 µM (active) |
| CCCCCCCC(=O)N(C)C | inactive | – |
| CCCCCCCCCO | inactive | – |
| CC(C)CCOC(=O)CC(C)C | inactive | – |
| CCOC(=O)COC(=O)c1ccccc1C(=O)OCC | inactive | – |
| O=C(O)C(F)(F)C(F)(F)C(F)(F)C(F)(F)C(F)(F)C(F)(F)C(F)(F)C(F)F | – | 14.6 µM (active) |
| CCC=C(C)C=O | inactive | – |
| O=C(O)CS | inactive | – |
| CCCCCc1cccc(=O)o1 | inactive | – |
| C1CCCNCC1 | inactive | – |

experiment: APR_HepG2_CellCycleArrest_24hr: Apredica 24-hour HepG2 Assay for Cell Cycle Arrest (AID 2282905; active = hit-call score of the fitted dose curve at least 0.9, where 1 is the maximum; inactive = score below 0.9;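 note: cell cycle arrest scored as ratio of 2N to 4N nuclear DNA content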); settings: imaging, actives raise or lower the signal
Method in brief: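 Cell cycle arrest is scored from nuclear DNA content measured by high-content imaging of Hoechst 33342-stained HepG2 cells following 24-hour treatment at ten concentrations up to 200 uM, with DMSO as baseline.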

| Structure (SMILES) | AC50 | outcome |
| --- | --- | --- |
| C#C[C@]1(O)CC[C@H]2[C@@H]3CCc4cc(O)ccc4[C@H]3CC[C@@]21C | 36.8 µM (active) | – |
| O=C(c1ccc(OCCN2CCCCC2)cc1)c1c(-c2ccc(O)cc2)sc2cc(O)ccc12 | – | inactive |
| C[C@]12CC[C@@H]3c4ccc(O)cc4CC[C@H]3[C@@H]1CC[C@@H]2O | – | inactive |
| CC/C(=C(\c1ccccc1)c1ccc(OCCN(C)C)cc1)c1ccccc1 | – | inactive |

experiment: APR_HepG2_NuclearSize_24hr: Apredica 24-hour HepG2 Assay for Nuclear Size (AID 2282907; active = hit-call score of the fitted dose curve at least 0.9, where 1 is the maximum; inactive = score below 0.9); settings: high-content imaging, actives raise or lower the signal
Method in brief: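 Compounds in DMSO (final 0.5%) were added to human HepG2 hepatoma cells at ten concentrations up to 200 uM for 24 hr. Fixed nuclei were stained with Hoechst 33342, and nuclear diameter was quantified from automated images.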

| Structure (SMILES) | outcome |
| --- | --- |
| C#C[C@]1(O)CC[C@H]2[C@@H]3CCc4cc(O)ccc4[C@H]3CC[C@@]21C | inactive |
| O=C(c1ccc(OCCN2CCCCC2)cc1)c1c(-c2ccc(O)cc2)sc2cc(O)ccc12 | inactive |
| C[C@]12CC[C@@H]3c4ccc(O)cc4CC[C@H]3[C@@H]1CC[C@@H]2O | inactive |
| CC/C(=C(\c1ccccc1)c1ccc(OCCN(C)C)cc1)c1ccccc1 | inactive |
